Here are results for 8 compounds from PubChem BioAssay (Tox21).

Experiment [1] in a line: qHTS assay to test for compound auto fluorescence at 535 nm (green) in HEK293 cells (AID 720680). On the technique in general: qHTS replaces the single test concentration by a dilution series.
A short description of experiment [2]: qHTS assay to test for compound auto fluorescence at 460 nm (blue) in HEK293 cell free culture (AID 720681). Put shortly:
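Compounds were added to cell-free DMEM with 10% FBS and fluorescence read directly. The blue channel used 405 nm excitation and 460 nm emission, with triamterene as the reference fluorophore.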

The nature of experiment [3]: qHTS assay to test for compound auto fluorescence at 535 nm (green) in HEK293 cell free culture (AID 720682). The procedure, abridged: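 Compounds were pin-transferred into cell-free DMEM with 10% FBS, and green fluorescence was read at excitation 485 nm and emission 535 nm. Intensities were expressed as fluorescein-equivalent values.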
Experiment [4] in a line: qHTS assay to test for compound auto fluorescence at 590 nm (red) in HEK293 cell free culture (AID 720683). The procedure, abridged:
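Cell-free wells of DMEM with 10% FBS received compound, and intrinsic fluorescence was read at excitation/emission 540/590 nm. Values expressed as equivalence to Rose Bengal sodium.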

Experiment [5] is described as follows: qHTS assay to test for compound auto fluorescence at 590 nm (red) in HepG2 cell free culture (AID 720684). Put shortly:
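Rose Bengal sodium served as the reference for red signal. Test compounds were dispensed into serum-containing MEM (10% FBS) without cells, and plates were read at 540/590 nm.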

A short description of experiment [6]: qHTS assay to test for compound auto fluorescence at 460 nm (blue) in HepG2 cell free culture (AID 720685). Put shortly: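 Cell-free plates of MEM plus 10% FBS received 23 nL compound or DMSO vehicle; blue-channel (405/460 nm) intensity scored against triamterene as reference fluorophore.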
Experiment [7] in a line: qHTS assay to test for compound auto fluorescence at 535 nm (green) in HepG2 cell free culture (AID 720686).
The nature of experiment [8]: qHTS assay to test for compound auto fluorescence at 460 nm (blue) in HepG2 cells (AID 720687). The procedure, abridged: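 HepG2 cells in MEM with 10% FBS, attached overnight at 37 C, were exposed to compound or DMSO for 1 hr at 37 C, 5% CO2. Blue fluorescence was read at 405/460 nm, with triamterene as reference fluorophore.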
The target of experiment [9] is Glucocorticoid receptor (Homo sapiens) (UniProt P04150). The experiment in a line: qHTS assay to identify small molecule agonists of the glucocorticoid receptor (GR) signaling pathway (AID 720691; active = well fitted activation curve with a large enough effect in the signal ratio in the repeat runs, not every such curve was filed as active; the % refers to the signal ratio). Put shortly: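 Compounds in DMSO, alongside positive controls, were added to GR-bla HeLa reporter cells and incubated 18 h at 37 C; GRE-driven beta-lactamase was detected by fluorescence after 2 h with FRET substrate at room temperature.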

A short description of experiment [10]: qHTS assay to identify small molecule antagonists of the glucocorticoid receptor (GR) signaling pathway - cell viability counter screen (AID 720693). Also: nearly all actives have a fitted effect of over 55% in size.
A short description of experiment [11]: qHTS assay for identifying genotoxic compounds that show differential cytotoxicity against isogenic chicken DT40 cell lines with known DNA damage response pathways - wild type cell line (AID 743012). Also: nearly all actives have a fitted effect of over 60% in size. Also: potency is read from the fitted curve at half-maximal effect. Put shortly: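 Viability of DNA repair-proficient chicken DT40 cells was assessed by CellTiter-Glo luminescence following 40 h compound exposure at 37 C/5% CO2.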

Experiment [12] in a line: qHTS assay for identifying genotoxic compounds that show differential cytotoxicity against isogenic chicken DT40 cell lines with known DNA damage response pathways - Rev3 mutant cell line (AID 743014). Also: nearly all actives have a fitted effect of over 55% in size. Also: potency is read from the fitted curve at half-maximal effect.
Experiment [13] can be described thus: qHTS assay for identifying genotoxic compounds that show differential cytotoxicity against isogenic chicken DT40 cell lines with known DNA damage response pathways - Rad54/Ku70 mutant cell line (AID 743015). Also: nearly all actives have a fitted effect of over 60% in size. Also: potency is read from the fitted curve at half-maximal effect.
Experiment [14] can be described thus: qHTS assay to identify small molecule antagonists of the androgen receptor (AR) signaling pathway - cell viability counter screen (AID 743033; also: nearly all actives have a fitted effect of over 45% in size).
The nature of experiment [15]: qHTS assay to identify small molecule antagonists of the androgen receptor (AR) signaling pathway using the MDA cell line - cell viability counter screen (AID 743041; also: nearly all actives have a fitted effect of over 45% in size). Put shortly: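 Cytotoxicity counter screen: MDA-kb2 AR-luc cells, compound + R1881, 16 h, 37C, 0% CO2; CellTiter-Fluor added at 15.5 h, fluorescence read after 30 min.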
The target in experiment [16] is Glucocorticoid receptor (Homo sapiens) (UniProt P04150). In words: qHTS assay to identify small molecule antagonists of the glucocorticoid receptor (GR) signaling pathway (AID 720692; active = well fitted inhibition curve with a large enough effect in the signal ratio in the repeat runs, not every such curve was filed as active; the % refers to the signal ratio). The procedure, abridged:
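In a 1536-well cell format, compounds were added 4 h after seeding GR-bla HeLa cells, together with dexamethasone at 5 nM final; reporter activity was measured by FRET-substrate fluorescence following 18 h at 37 C.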

The target of experiment [17] is Androgen receptor (Homo sapiens) (UniProt P10275). The experiment in a line: qHTS assay to identify small molecule antagonists of the androgen receptor (AR) signaling pathway (AID 743035; active = well fitted inhibition curve with a large enough effect in the signal ratio in the repeat runs, not every such curve was filed as active; the % refers to the signal ratio). Put shortly: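 Reporter HEK293 cells were exposed to compounds and R1881 overnight (16 h, 37C); beta-lactamase activity was then quantified by FRET fluorescence.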
For experiment [18] the target is unchanged. In words: qHTS assay to identify small molecule agonists of the androgen receptor (AR) signaling pathway (AID 743036; active = well fitted activation curve with a large enough effect in the signal ratio in the repeat runs, with a control signal flat, not every such curve was filed as active; the % refers to the signal ratio). The procedure, abridged: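 Activation was read as beta-lactamase FRET signal from LiveBLAzer B/G substrate, added for 2 h at room temperature. Before that, GeneBLAzer AR-UAS-bla GripTite (HEK293) cells had 16 h compound exposure at 37C.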

Experiment [19] has the same target. The experiment in a line: qHTS assay to identify small molecule agonists of the androgen receptor (AR) signaling pathway using the MDA cell line (AID 743040; also: nearly all actives have a fitted effect of over 20% in size). Put shortly: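 Luciferase read-out, ONE-Glo, 30 min RT. Cells: MDA-kb2 AR-luc, MMTV promoter with AR and GR response elements. Compound exposure 16 h, 37C, 0% CO2, after 5 h pre-incubation. qHTS agonist mode.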

For experiment [20] the target is unchanged. The experiment in a line: qHTS assay to identify small molecule antagonists of the androgen receptor (AR) signaling pathway using the MDA cell line (AID 743042; also: nearly all actives have a fitted effect of over 55% in size). The procedure, abridged:
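MDA-kb2 breast carcinoma cells carrying MMTV-luciferase (AR/GR responsive) were co-treated with compounds and the agonist R1881 for 16 h at 37C. Inhibition read as ONE-Glo luminescence; CellTiter-Fluor fluorescence measured in parallel for cytotoxicity.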

“And” between values parts separate entries of the source, which are not always exact repeats. Equal entries are not always repeated. Unmarked numbers belong to inactive results. Inconclusive results are not listed. The source made the active and inactive calls. Unless noted, calls follow the shape of the dose curve; as a rule, active = well fitted curve in the direction sought with a large enough effect in the repeat runs; inconclusive = weak or mixed curves; inactive = no such curve, though single readings can be large; an effect the other way counts as inactive or inconclusive.
% is scaled to controls: 0 for no effect and ±100 for the full control effect.

Sequence of Glucocorticoid receptor (Homo sapiens) (P04150 whole entry, looked up): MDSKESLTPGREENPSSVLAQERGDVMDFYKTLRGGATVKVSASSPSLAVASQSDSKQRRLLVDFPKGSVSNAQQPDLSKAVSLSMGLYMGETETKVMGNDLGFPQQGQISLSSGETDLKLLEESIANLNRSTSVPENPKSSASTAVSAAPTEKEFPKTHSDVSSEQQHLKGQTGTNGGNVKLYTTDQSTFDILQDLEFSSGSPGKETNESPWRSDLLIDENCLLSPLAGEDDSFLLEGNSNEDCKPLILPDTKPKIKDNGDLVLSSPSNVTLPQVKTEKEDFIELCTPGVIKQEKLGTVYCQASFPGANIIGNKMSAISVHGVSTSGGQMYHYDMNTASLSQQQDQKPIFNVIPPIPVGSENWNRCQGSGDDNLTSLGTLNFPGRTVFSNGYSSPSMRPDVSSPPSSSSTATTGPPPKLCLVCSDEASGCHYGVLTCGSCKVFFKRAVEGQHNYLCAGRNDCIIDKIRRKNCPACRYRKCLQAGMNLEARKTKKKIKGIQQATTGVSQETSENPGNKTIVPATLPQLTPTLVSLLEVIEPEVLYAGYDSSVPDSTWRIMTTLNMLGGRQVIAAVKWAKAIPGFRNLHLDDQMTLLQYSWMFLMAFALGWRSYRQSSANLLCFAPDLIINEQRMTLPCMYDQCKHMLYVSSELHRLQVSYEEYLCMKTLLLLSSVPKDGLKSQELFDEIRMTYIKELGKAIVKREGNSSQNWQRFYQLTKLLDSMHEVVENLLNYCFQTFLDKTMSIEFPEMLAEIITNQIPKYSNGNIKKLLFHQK
Sequence of Androgen receptor (Homo sapiens) (P10275 whole entry, looked up): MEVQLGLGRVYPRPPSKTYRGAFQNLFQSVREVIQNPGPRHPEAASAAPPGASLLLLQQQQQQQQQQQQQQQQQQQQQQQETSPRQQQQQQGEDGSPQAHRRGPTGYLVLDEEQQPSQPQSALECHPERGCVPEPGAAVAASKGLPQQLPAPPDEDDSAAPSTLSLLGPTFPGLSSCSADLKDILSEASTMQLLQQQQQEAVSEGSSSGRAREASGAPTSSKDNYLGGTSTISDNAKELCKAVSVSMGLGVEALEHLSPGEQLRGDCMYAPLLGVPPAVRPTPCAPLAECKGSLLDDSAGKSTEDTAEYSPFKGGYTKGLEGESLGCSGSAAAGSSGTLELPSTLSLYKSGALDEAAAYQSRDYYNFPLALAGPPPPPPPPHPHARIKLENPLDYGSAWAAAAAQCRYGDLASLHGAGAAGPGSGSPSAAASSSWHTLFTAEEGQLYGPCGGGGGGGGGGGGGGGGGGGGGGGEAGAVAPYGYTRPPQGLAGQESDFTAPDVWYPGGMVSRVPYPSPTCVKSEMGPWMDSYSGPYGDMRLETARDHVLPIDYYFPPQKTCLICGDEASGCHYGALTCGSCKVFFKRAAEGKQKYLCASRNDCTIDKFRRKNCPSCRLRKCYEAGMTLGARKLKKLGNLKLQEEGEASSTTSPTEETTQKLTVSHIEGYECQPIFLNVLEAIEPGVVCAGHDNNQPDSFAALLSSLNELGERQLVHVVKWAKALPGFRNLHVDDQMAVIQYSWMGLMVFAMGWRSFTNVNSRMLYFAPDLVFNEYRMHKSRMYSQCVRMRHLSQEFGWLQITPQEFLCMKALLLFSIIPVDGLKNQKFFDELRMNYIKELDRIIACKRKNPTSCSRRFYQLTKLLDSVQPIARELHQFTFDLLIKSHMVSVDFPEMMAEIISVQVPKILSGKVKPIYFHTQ

Turning to `Nc1ccn([C@@H]2O[C@H](CO)[C@@H](O)C2O)c(=O)n1` (stereo partly drawn), the result in experiment [1], in experiment [2], in [3], in experiment [4], in experiment [5] and in experiment [6] was inactive. In addition, the result in experiment [7], in experiment [8], in experiment [10] and in experiment [14] was inactive. The Potency entry in [9] and in experiment [15] was “inactive” throughout. Further, the Potency in experiment [11] was 298 nM (active) and 193 nM (active); in experiment [12], 266 nM (active) and 172 nM (active); in experiment [13], 376 nM (active) and 172 nM (active).

On to `CCCCCCCCN1CCCC1=O`, for which the result in [1], in experiment [2], in experiment [3], in experiment [4], in [5] and in [6] was inactive. Further, the compound was classed as inactive in [7], in experiment [8] and in experiment [14]. Besides, the Potency result in experiment [9], in [16], in [12] and in experiment [15] was “inactive” in each case.

As for `CO[Si](C)(OC)c1ccccc1`, the compound was called inactive in experiment [1], in experiment [2], in experiment [3], in experiment [4], in [5] and in [6]. In addition, the outcome in experiment [7], in [8], in [10] and in experiment [14] was inactive. The Potency entry in [9], in experiment [11], in experiment [12], in experiment [13] and in experiment [15] was “inactive” in each case.

With `CCC(C)(CN(C)C)OC(=O)c1ccccc1` (stereo not drawn), the fluorescence, % of fluorescein in experiment [1] was -0.0159% [at 18.6 µM]. For the same compound, the fluorescence, % of fluorescent control in experiment [2] is -0.0658% [at 18.6 µM]; in experiment [4], -0.827% [at 18.6 µM]; in experiment [6], 0.131% [at 18.6 µM]; in experiment [8], -0.0227% [at 18.6 µM]. In addition, in experiment [3], the activity change is -0.158% [at 18.6 µM]. The fluorescence, % of Rose Bengal in [5] is -0.0837% [at 18.6 µM]. Moreover, the fluorescence, % of fluorescein control in experiment [7] is 0.0276% [at 18.6 µM]. Moreover, the Potency result in [9], in experiment [16] and in experiment [15] was “inactive” in each case. Also, the compound was called inactive in [10] and in experiment [14].

With `CC(C)C1CCC(O)CC1` (stereo not drawn), the call in [1], in experiment [2], in [3], in [4], in experiment [5] and in experiment [6] was inactive. In addition, the compound was classed as inactive in experiment [7], in [8], in experiment [10], in experiment [14], in experiment [18] and in [20]. Moreover, the Potency entry in [9], in experiment [16], in experiment [12], in experiment [13], in experiment [17] and in experiment [19] was “inactive” each time. For the same compound, in [15], the Potency entry is “inactive”.

With `C=COC(=O)C(C)(CC)CCC(C)C` (stereo not drawn), the result in [1], in experiment [2], in experiment [3], in [4], in experiment [5] and in experiment [6] was inactive. In addition, the result in experiment [7], in experiment [8], in experiment [10] and in experiment [14] was inactive. In addition, the Potency entry in experiment [9], in experiment [11], in experiment [12], in experiment [13] and in [15] was “inactive” throughout.

Regarding `CO[C@@]1(NC(=O)C(C(=O)O)c2ccc(O)cc2)C(=O)N2C(C(=O)O)=C(CSc3nnnn3C)CO[C@@H]21` (stereo partly drawn), the fluorescence, % of fluorescein in experiment [1] is 0.0617% [at 18.6 µM]. Moreover, the fluorescence, % of fluorescent control in [2] is 0.413% [at 18.6 µM]; in [4], 0.0003% [at 18.6 µM]; in [6] it was 0.334% [at 18.6 µM]; in experiment [8], 0.208% [at 18.6 µM]. The activity change in experiment [3] was 0.0756% [at 18.6 µM]. Also, the fluorescence, % of Rose Bengal in experiment [5] was -0.105% [at 18.6 µM]. Besides, the fluorescence, % of fluorescein control in experiment [7] was 0.0104% [at 18.6 µM]. In addition, the Potency result in experiment [9], in experiment [11], in experiment [12], in experiment [13] and in experiment [15] was “inactive” in each case. For the same compound, the compound was called inactive in experiment [10] and in [14].

For the compound `Nc1ccncc1N`, the outcome in experiment [1], in [2], in [3], in [4], in experiment [5] and in experiment [6] was inactive. Also, the outcome in experiment [7], in [8] and in experiment [14] was inactive. Also, the Potency result in experiment [9], in [16], in experiment [13] and in experiment [15] was “inactive” in each case.
